Here are results for ten molecules from PubChem BioAssay (Tox21).

Each structure is given as a SMILES string. Values without a mark were called inactive. Records with an inconclusive call do not appear. Calls of active or inactive are those of the source. The call rests on the fitted dose curve; in most records, active means well fitted curve in the direction sought with a large enough effect in the repeat runs; inconclusive means weak or mixed curves; inactive means no such curve, though single readings can be large; an effect the other way counts as inactive or inconclusive.

A short description of assay [1]: Human pregnane X receptor (PXR) small molecule agonists, qHTS cell viability counter screen (AID 1346977). Further: on the % scale 0 is the no-effect control and ±100 the full control effect; nearly all actives have a fitted effect of over 50% in size. Summed up: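 In each well, the PXR reporter HepG2 line was checked for viability: CellTiter-Fluor reagent added 23hr post-dosing, fluorescence read after 1hr incubation at 37C.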
On the technique in general: qHTS replaces the single test concentration by a dilution series.

Assay [2] is described as follows: Caspase-3/7 induction in HepG2 cells by small molecules, qHTS assay (AID 1346978). Further: on the % scale 0 is the no-effect control and ±100 the full control effect; nearly all actives have a fitted effect of over 15% in size. Summed up: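 Caspase-3/7 induction was measured by Caspase-Glo 3/7 luminescence (30 min, room temperature) after a 17 hr compound exposure of wild-type HepG2 cells seeded at 2,000 per well and pre-incubated 5 hr.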
Assay [3] in a line: Caspase-3/7 induction in CHO-K1 cells by small molecules, qHTS cell viability counter screen (AID 1346979). Further: on the % scale 0 is the no-effect control and ±100 the full control effect; nearly all actives have a fitted effect of over 35% in size. A digest of the protocol:
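Following a 5hr settling period, CHO-K1 cells at 1,500 per well received DMSO-dissolved compounds. Cell viability was quantified 16hr later by CellTiter-Fluor fluorescence, measured after 1hr with reagent at 37C.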

Assay [4] in a line: Caspase-3/7 induction in CHO-K1 cells by small molecules, qHTS assay (AID 1346980). Further: on the % scale 0 is the no-effect control and ±100 the full control effect; nearly all actives have a fitted effect of over 15% in size. A digest of the protocol: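 Luminescent Caspase-Glo 3/7 read (30min, room temperature) quantified apoptosis induction. Cells were wild-type CHO-K1, treated with compound for 17hr at 37 C and 5% CO2.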
Assay [5] is described as follows: Caspase-3/7 induction in HepG2 cells by small molecules, qHTS cell viability counter screen (AID 1346981). Further: series mostly up to about 92 µM; on the % scale 0 is the no-effect control and ±100 the full control effect; nearly all actives have a fitted effect of over 30% in size. Summed up:
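Fluorescence read-out of live-cell protease activity (CellTiter-Fluor) after 1 hr with reagent. This was measured in the same wells as the caspase-3/7 luminescence, on HepG2 cells exposed to DMSO-dissolved compounds for 16 hr at 37 C.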

The target in assay [6] is Nuclear receptor subfamily 1 group I member 2 (Homo sapiens) (UniProt O75469). Nature of the assay: Human pregnane X receptor (PXR) small molecule agonists, qHTS assay (AID 1346982). Further: nearly all actives have a fitted effect of over 35% in size. Further: potency means the concentration at half of the fitted maximal effect. On activation: on the % scale 0 is the no-effect control and ±100 the full control effect. Summed up:
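HepG2 PXR-Luc reporter line, 5% charcoal-stripped FBS; 5 hr pre-incubation, compound (DMSO) 24 hr at 37 C/5% CO2; ONE-Glo 30 min RT; luminescence read-out.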

Assay [7] concerns the target Cytochrome P450 2C9 (Homo sapiens) (UniProt P11712). Nature of the assay: Cytochrome P450 Family 2 Subfamily C Member 9 (CYP2C9) small molecule antagonists: luciferase reporter qHTS assay (AID 1671198). Further: nearly all actives have a fitted effect of over 50% in size. Further: potency means the concentration at half of the fitted maximal effect. Summed up: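 Enzyme-substrate mix preincubated with compound 10 min at room temperature; reaction started with NADPH regeneration solution, 1 h 37C. Luminescent luciferin product read after 20 min detection reagent.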
(In general: Reporter assays use an easily measured gene product as a stand-in for the process of interest.)

For assay [8], the target named is Cytochrome P450 1A2 (Homo sapiens) (UniProt P05177). The assay can be described thus: Cytochrome P450 Family 1 Subfamily A Member 2 (CYP1A2) small molecule antagonists: luciferase reporter qHTS assay (AID 1671199). Further: nearly all actives have a fitted effect of over 50% in size. Further: potency means the concentration at half of the fitted maximal effect. A digest of the protocol: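 Luminescence readout (relative luminescence units) after luciferin detection reagent, 20 min RT. Preceded by 1 h room-temperature CYP1A2 reaction with NADPH regeneration solution following 10 min compound preincubation with enzyme and proluciferin substrate. Furafylline positive control.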

The target of assay [9] is Voltage-gated inwardly rectifying potassium channel KCNH2 (Homo sapiens) (UniProt Q12809). Nature of the assay: Human Ether-a-go-go-Related Gene (hERG) channel small molecule antagonists: fluorescence cell-based qHTS assay (AID 1671200).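 Further: hERG-expressing U2OS cells given a thallium stimulus after FluxOR II dye loading; series mostly up to about 77 µM; on the % scale 0 is the no-effect control and ±100 the full control effect; nearly all actives have a fitted effect of over 50% in size.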 Summed up: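 In this thallium-flux screen, overnight-cultured U2OS cells bearing the channel are dye-loaded in darkness for an hour, rested 10 min at room temperature, and then monitored kinetically at 480/540 nm for two minutes post-stimulus.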
For orientation: Block of hERG is tested as a sign of cardiac risk.

Assay [10] addresses Cytochrome P450 3A4 (Homo sapiens) (UniProt P08684). Nature of the assay: Cytochrome P450 Family 3 Subfamily A Member 4 (CYP3A4) small molecule antagonists: luciferase reporter qHTS assay (AID 1671201). Further: nearly all actives have a fitted effect of over 50% in size. Further: potency means the concentration at half of the fitted maximal effect. Summed up:
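CYP3A4 activity was followed with a P450-Glo proluciferin substrate. Test compounds in DMSO were preincubated 10 min; NADPH regeneration then ran 1 h, and light output was read 20 min after detection reagent.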

The target in assay [11] is Nuclear receptor subfamily 1 group I member 2 (Rattus norvegicus) (UniProt Q9R1A7). Nature of the assay: Rat pregnane X receptor (rPXR) activation by small molecules, qHTS assay (AID 1346983). Further: nearly all actives have a fitted effect of over 20% in size. Further: potency means the concentration at half of the fitted maximal effect. On max activation: on the % scale 0 is the no-effect control and ±100 the full control effect. Conditions: rPXR luciferase reporter cells, One-Glo luminescence, 24 h; max activation: hits give high values. A digest of the protocol: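 Luminescent readout (One-Glo luciferase, 30 min room temperature) followed 24 hr compound treatment at 37 C of rPXR cells plated 2,000 per well and preincubated 5hr; qHTS format with compounds delivered in DMSO.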

Assay [12] has as its target Nuclear receptor subfamily 1 group I member 2 (Homo sapiens) (UniProt O75469). Nature of the assay: CYP3A4 induction through human pregnane X receptor (PXR) by small molecules, qHTS assay (AID 1346984). Further: nearly all actives have a fitted effect of over 40% in size. Further: potency means the concentration at half of the fitted maximal effect. On activation: on the % scale 0 is the no-effect control and ±100 the full control effect. Summed up: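 HepG2-derived DPX-2 line carrying PXR plus a CYP3A4-promoter luciferase reporter; cells plated 5 hr, compound-exposed 24 hr at 37C. CYP3A4 activity probed with 3uM (final) Luciferin-IPA for 3hr, then luciferase read after One-Glo.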

Assay [13] concerns the target Cytochrome P450 2C19 (Homo sapiens) (UniProt P33261). The assay can be described thus: Cytochrome P450 Family 2 Subfamily C Member 19 (CYP2C19) small molecule antagonists: luciferase reporter qHTS assay (AID 1671197). Further: nearly all actives have a fitted effect of over 65% in size. Further: potency means the concentration at half of the fitted maximal effect. Summed up: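 First, compounds are pinned into enzyme-substrate mix and held 10 min at room temperature. Second, NADPH regeneration solution is added and plates incubate 1 h at 37C. Third, detection reagent is added and luminescence read after 20 min.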

The target in assay [14] is Cytochrome P450 2D6 (Homo sapiens) (UniProt P10635). The assay can be described thus: Cytochrome P450 Family 2 Subfamily D Member 6 (CYP2D6) small molecule antagonists: luciferase reporter qHTS assay (AID 1671196). Summed up:
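Luminogenic proluciferin substrate, CYP2D6 enzyme; 10 min RT preincubation with compound, NADPH regeneration system added, 1 h RT. Stop/detection reagent, 20 min RT, luminescence read (RLU). Signal proportional to CYP activity.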

The target of assay [15] is Nuclear receptor subfamily 1 group I member 2 (Homo sapiens) (UniProt O75469). Nature of the assay: Human pregnane X receptor (PXR) activation by small molecules, qHTS assay (AID 1346985). Further: potency means the concentration at half of the fitted maximal effect; nearly all actives have a fitted effect of over 40% in size. Summed up: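 DPX-2 cells (HepG2 co-transfected with a PXR response element and a CYP3A4-promoter luciferase construct) were seeded at 2,000 per well, rested 5 hr at 37C, then exposed to DMSO-dissolved compounds for 24 hr. Activation was read as luciferase luminescence.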
Sequence of Nuclear receptor subfamily 1 group I member 2 (Homo sapiens) (O75469 whole entry, looked up): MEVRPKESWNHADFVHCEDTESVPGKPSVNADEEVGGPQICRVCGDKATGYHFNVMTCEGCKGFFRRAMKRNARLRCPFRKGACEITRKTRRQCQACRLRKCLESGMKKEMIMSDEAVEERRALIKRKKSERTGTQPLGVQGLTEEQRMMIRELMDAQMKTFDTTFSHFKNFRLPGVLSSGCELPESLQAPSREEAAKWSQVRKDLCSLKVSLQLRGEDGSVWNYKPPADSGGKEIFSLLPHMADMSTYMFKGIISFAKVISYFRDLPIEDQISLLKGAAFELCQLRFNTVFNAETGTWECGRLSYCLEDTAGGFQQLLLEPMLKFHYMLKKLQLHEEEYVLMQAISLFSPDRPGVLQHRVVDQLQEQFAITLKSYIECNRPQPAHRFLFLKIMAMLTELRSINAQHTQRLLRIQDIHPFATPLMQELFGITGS

Sequence of Cytochrome P450 2C19 (Homo sapiens) (P33261 whole entry, looked up): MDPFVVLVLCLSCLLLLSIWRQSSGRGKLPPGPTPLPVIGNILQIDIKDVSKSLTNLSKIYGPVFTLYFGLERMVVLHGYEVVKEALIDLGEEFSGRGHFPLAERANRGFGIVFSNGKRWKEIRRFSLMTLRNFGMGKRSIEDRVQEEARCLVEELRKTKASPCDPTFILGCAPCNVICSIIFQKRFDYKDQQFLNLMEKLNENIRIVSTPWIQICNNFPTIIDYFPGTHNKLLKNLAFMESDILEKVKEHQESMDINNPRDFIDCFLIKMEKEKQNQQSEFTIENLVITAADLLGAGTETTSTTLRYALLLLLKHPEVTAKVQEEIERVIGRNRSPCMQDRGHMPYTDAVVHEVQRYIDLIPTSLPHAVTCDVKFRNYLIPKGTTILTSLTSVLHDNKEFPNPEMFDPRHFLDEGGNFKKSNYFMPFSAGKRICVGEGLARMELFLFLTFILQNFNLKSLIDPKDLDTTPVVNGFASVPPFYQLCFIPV
Sequence of Cytochrome P450 2C9 (Homo sapiens) (P11712 whole entry, looked up): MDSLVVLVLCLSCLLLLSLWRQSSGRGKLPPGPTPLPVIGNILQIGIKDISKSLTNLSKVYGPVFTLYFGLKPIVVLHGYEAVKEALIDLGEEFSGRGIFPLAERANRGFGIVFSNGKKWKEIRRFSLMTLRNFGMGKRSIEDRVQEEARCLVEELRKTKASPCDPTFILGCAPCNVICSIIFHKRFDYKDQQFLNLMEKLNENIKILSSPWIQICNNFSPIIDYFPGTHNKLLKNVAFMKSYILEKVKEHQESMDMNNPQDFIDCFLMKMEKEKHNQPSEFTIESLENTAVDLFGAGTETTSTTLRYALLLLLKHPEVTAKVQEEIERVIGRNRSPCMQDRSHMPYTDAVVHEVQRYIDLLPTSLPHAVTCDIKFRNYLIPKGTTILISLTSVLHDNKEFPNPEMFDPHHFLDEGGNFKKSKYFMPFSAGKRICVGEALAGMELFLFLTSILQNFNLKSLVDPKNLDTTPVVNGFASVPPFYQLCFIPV
Sequence of Cytochrome P450 1A2 (Homo sapiens) (P05177 whole entry, looked up): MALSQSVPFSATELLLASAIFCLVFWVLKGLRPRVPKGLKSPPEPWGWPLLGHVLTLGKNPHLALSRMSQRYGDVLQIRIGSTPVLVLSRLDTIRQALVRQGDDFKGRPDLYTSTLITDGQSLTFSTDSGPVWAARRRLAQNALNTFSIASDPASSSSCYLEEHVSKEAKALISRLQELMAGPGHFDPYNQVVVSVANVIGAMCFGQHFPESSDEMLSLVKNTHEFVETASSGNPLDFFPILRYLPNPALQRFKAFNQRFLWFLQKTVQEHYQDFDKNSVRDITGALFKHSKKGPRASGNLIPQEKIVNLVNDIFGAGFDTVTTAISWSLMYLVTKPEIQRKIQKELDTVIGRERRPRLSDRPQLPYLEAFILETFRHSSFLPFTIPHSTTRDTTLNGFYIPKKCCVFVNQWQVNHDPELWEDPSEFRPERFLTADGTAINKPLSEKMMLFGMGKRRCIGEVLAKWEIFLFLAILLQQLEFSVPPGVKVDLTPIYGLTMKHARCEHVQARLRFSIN
Sequence of Cytochrome P450 2D6 (Homo sapiens) (P10635 whole entry, looked up): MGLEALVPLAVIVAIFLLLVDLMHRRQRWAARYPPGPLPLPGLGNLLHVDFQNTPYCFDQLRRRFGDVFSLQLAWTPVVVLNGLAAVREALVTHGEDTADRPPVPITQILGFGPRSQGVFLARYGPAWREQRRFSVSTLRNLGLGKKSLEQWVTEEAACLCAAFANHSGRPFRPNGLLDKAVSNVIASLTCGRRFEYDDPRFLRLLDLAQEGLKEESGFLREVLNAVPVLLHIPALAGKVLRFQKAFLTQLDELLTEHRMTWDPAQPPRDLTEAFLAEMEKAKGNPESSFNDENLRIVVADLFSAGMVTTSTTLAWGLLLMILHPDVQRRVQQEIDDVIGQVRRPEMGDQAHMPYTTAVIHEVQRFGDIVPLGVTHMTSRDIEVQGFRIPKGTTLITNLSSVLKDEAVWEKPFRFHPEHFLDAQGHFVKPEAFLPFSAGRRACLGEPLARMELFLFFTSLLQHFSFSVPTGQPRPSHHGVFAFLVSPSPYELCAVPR
Sequence of Cytochrome P450 3A4 (Homo sapiens) (P08684 whole entry, looked up): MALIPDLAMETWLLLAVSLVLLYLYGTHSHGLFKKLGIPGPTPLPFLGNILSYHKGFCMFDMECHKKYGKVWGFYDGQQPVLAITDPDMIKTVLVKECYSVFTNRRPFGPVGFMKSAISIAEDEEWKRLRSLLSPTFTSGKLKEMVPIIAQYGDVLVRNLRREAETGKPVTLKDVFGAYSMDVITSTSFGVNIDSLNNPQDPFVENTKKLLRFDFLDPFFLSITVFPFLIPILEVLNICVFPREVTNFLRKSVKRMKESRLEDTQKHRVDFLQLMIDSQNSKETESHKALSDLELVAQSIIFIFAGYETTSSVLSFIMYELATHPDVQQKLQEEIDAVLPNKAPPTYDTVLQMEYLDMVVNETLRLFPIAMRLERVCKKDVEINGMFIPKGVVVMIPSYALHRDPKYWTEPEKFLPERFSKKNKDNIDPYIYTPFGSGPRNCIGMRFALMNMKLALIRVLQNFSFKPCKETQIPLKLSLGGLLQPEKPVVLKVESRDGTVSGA
Sequence of Nuclear receptor subfamily 1 group I member 2 (Rattus norvegicus) (Q9R1A7 whole entry, looked up): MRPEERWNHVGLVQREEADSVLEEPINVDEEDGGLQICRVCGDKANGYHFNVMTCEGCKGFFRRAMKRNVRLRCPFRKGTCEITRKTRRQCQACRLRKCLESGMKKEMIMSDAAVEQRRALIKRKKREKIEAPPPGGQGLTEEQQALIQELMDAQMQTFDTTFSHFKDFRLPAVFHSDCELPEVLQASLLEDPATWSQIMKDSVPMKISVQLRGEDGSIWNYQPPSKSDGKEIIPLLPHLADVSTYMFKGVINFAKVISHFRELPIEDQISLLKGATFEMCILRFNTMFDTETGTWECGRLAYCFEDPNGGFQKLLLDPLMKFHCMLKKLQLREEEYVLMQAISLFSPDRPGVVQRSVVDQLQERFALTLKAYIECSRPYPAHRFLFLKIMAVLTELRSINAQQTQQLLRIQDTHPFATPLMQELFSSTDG
Sequence of Voltage-gated inwardly rectifying potassium channel KCNH2 (Homo sapiens) (Q12809 whole entry, looked up): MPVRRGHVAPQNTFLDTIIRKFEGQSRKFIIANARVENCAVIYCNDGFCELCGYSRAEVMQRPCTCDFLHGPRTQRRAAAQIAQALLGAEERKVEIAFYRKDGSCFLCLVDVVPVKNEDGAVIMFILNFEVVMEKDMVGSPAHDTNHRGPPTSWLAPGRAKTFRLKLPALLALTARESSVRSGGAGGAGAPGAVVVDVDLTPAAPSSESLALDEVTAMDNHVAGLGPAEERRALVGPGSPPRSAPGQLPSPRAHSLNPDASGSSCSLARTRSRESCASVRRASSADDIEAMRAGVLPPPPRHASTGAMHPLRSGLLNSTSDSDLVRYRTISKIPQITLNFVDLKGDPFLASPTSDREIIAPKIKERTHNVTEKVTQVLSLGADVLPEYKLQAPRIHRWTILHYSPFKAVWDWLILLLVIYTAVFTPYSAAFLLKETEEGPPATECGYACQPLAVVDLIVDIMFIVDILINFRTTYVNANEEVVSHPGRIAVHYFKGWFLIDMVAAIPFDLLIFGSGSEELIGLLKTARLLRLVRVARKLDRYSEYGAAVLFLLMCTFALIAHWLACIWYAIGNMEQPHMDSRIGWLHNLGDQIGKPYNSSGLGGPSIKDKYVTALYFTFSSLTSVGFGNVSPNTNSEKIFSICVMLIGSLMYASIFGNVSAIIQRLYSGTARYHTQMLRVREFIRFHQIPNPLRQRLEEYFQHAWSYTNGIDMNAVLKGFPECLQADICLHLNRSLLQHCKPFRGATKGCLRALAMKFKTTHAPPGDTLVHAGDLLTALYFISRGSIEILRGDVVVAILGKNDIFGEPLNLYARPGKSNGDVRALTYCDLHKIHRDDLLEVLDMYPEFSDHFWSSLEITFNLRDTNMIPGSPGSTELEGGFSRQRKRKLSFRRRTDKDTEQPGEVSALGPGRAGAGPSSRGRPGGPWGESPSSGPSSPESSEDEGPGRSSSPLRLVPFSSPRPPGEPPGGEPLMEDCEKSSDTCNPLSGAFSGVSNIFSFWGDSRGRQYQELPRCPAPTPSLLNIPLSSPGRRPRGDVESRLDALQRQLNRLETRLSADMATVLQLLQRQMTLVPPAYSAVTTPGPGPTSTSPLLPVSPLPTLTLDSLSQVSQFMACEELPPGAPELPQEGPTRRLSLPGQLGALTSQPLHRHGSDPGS

For `CCC(C)COC(C)=O` (stereo unspecified), the Potency entry in assay [1], in [2], in assay [3], in [4], in assay [5] and in [6] was “inactive” each time. Besides, the Potency entry in assay [7], in assay [8], in assay [9] and in assay [10] was “inactive” in each case.

As for `CN(C)CCN1C(=O)c2ccccc2N(C)c2ccccc21`, the Potency result in assay [1], in [2], in assay [3], in assay [4], in [5] and in assay [12] was “inactive” each time. Also, the Potency entry in assay [13], in assay [7], in assay [8], in assay [9] and in assay [10] was “inactive” throughout. The max activation in assay [11] is 5.5%.

`CC(=O)[C@H]1[C@H](C#N)C[C@H]2[C@@H]3CC=C4C[C@@H](O)CC[C@]4(C)[C@H]3CC[C@@]21C`: the Potency result in [1], in assay [2], in assay [3], in assay [4], in [5] and in [14] was “inactive” throughout. Also, the Potency entry in [13], in assay [8] and in [10] was “inactive” each time. Also, the Potency in assay [6] was 33.1 µM (active).

With `CCCCCC[C@@H](O)C/C=C\CCCCCCCC(=O)O`, the Potency result in assay [1], in [2], in [3], in assay [4], in assay [5] and in [6] was “inactive” throughout. The Potency entry in assay [14], in assay [8] and in [10] was “inactive” in each case.

As for `C=C1CCC2CC1C2(C)C` (stereo unspecified), the Potency result in assay [1], in assay [2], in [3], in [4], in assay [5] and in [6] was “inactive” in each case. The Potency entry in [13], in [7], in assay [8], in [9] and in [10] was “inactive” throughout.

In the case of `CC1(C)[C@@H](OC(=O)CCC(=O)O)CC[C@]2(C)[C@H]3C(=O)C=C4[C@@H]5C[C@@](C)(C(=O)O)CC[C@]5(C)CC[C@@]4(C)[C@]3(C)CC[C@@H]12`, the Potency entry in [1], in assay [2], in assay [3], in assay [4], in [5] and in assay [9] was “inactive” in each case. In addition, the max activation in assay [11] is -0.478%.

`C=CC(C)(CCC=C(C)C)OC(=O)CC(C)C` (stereo unspecified): the Potency result in assay [1], in [2], in assay [3], in [4], in assay [5] and in assay [6] was “inactive” each time. Also, the Potency result in assay [14] and in assay [9] was “inactive” each time. The Potency in assay [13], in assay [7] and in assay [10] was 35.6 µM (active) throughout.

As for `Cc1cc(O)c(C)c(C)c1O`, the Potency entry in assay [1], in assay [2], in assay [3], in assay [4], in assay [5] and in assay [6] was “inactive” throughout. Moreover, the Potency entry in assay [9] was “inactive”. For the same molecule, in assay [8], the Potency was 15.5 µM (active).

As to `O=C1c2ccccc2C(=O)C1c1ccc(Br)cc1`, the Potency result in assay [1], in assay [2], in assay [3], in assay [4], in assay [5] and in assay [14] was “inactive” each time. In addition, the Potency result in [9] and in assay [10] was “inactive” in each case. Also, the Potency in [11] was 11.2 µM (active); in assay [12], 25.1 µM (active); in assay [15], 7.08 µM (active); in assay [13] it was 1.55 µM (active); in [7] it was 3.47 µM (active).

On to `Cc1cscn1`, for which the Potency result in [1], in assay [2], in assay [3], in assay [4], in [5] and in assay [6] was “inactive” throughout. The Potency result in [13], in assay [7], in assay [9] and in assay [10] was “inactive” throughout.
